# Screens: PubChem, The Scripps Research Institute Molecular Screening Center
# A selection: hits, their analogues and other compounds. The true share with any hit is near 2.2%.
# OPRM1-OPRD1 ag: agonists of human mu-delta opioid receptor heterodimerization; P35372+P41143; AID 504326; 340,000 compounds, 0.3% hits; activation, % at 9.3 µM; cells, OPRM1-OPRD1 heterodimerization, luminescence
# MOR-DOR inv ag: mu-delta opioid heterodimer inverse agonism; P35372+P41143; cell-based MOR-DOR heterodimer luminescence; inhibition, % at 9.3 µM; 340,000 compounds, 0.21% hits; AID 504357; in the data active means inhibition above about 22%, passing the limit was not always enough
# HTR5A inv ag: HTR5A inverse agonism, opioid heterodimer counter-screen | P47898 | HTR5A cell line, luminescence | inhibition, % at 9.3 µM | 340,000 compounds, 0.083% hits; in the data active means inhibition mostly above about 23%, no sharp cut-off; inactive means mostly below about 18%
# Target sequence (P47898 whole entry, looked up): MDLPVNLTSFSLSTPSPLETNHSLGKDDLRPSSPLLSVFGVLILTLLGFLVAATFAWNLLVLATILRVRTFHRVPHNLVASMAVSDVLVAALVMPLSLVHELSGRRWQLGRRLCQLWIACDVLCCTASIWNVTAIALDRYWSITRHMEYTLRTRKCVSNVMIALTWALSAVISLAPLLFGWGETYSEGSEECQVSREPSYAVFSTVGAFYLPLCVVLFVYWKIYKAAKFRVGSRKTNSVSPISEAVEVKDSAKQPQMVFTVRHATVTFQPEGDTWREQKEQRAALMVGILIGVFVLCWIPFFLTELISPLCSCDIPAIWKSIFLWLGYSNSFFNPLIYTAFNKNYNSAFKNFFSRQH
# m5-HT2A agonist: activates the mouse 5-HT2A serotonin receptor; CHO-K1 mHTR2A beta-arrestin complementation, luminescence; percent of 30 µM serotonin response; 360,000 compounds, 0.66% hits; activation, % at 7.6 µM;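 active means activation above a run cutoff, the mean activation of all tested compounds plus 3 SD, cut at about 14% in these data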
# HTR5A ag ctr: counter-screen for OPRM1-OPRD1 agonists: human HTR5A agonism. HTR5A agonist assay, luminescence, cell-based. activation, % at 9.3 µM. 340,000 compounds, 0.61% hits; in the data active means activation mostly above about 9.5%, no sharp cut-off; inactive means mostly below about 7.6%
# HGIII-sPLA2 inh: Blocks human group III sPLA2 activity | inhibition, % at 12.2 µM | AID 743126 | 370,000 compounds, 0.56% hits | Q9NZ20 | QFRET BODIPY PC-A2 liposome hydrolysis, fluorescence;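 active means inhibition above mean plus 3 SD of compounds lying within the high and low control bounds, cut at about 19% in these data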
# MOR-DOR ag conf: confirmation of human OPRM1-OPRD1 heterodimerization agonists. 830 compounds, 45% hits. cells, MOR-DOR heterodimerization, luminescence complementation. shares compounds with OPRM1-OPRD1 ag. activation, % at 9.3 µM. AID 504904
# HTR5A ag ctr2: HTR5A agonism, opioid heterodimer counter-screen. shares compounds with OPRM1-OPRD1 ag. HTR5A agonist counterscreen, cell luminescence. activation, % at 9.3 µM. 830 compounds, 8% hits. AID 504905; in the data active means activation above about 17%
# Numbers stand for hits; i = inactive; nt = not tested or not shown. Unless noted, no stated cut-off is given here; in the data, active means activation above about 18%; inactive means the rest.
SMILES,OPRM1-OPRD1 ag,MOR-DOR inv ag,HTR5A inv ag,m5-HT2A agonist,HTR5A ag ctr,HGIII-sPLA2 inh,MOR-DOR ag conf,HTR5A ag ctr2
COc1cccc(N2CCN(c3ncnc4c3[nH]c3ccc(F)cc34)CC2C)c1 (stereo unspecified),43,i,i,32,15,i,i,i
COc1ccc2nc3cc(Cl)ccc3c(Nc3cc(C(C)C)c(O)cc3C)c2c1,20,i,i,i,i,i,i,i
CCOC(=O)C1(CCOc2ccccc2)CCN(Cc2cnc(SC)nc2)CC1,32,i,i,i,i,i,i,i
Cc1cccc(C(=O)Nc2c(-c3ccccc3)nc3ncccn23)c1,nt,nt,nt,nt,nt,i,nt,nt
CC(C)C(=O)NC(C)C(c1cccs1)N1CCN(c2ccccc2)CC1 (stereo unspecified),30,i,i,i,i,i,29,i
Clc1ccc2c(N/N=C/c3ccccc3Br)ccnc2c1,52,i,i,i,i,i,53,i
O=C(c1sc2ccccc2c1Cl)N(Cc1ccccc1Cl)C1CCS(=O)(=O)C1 (stereo unspecified),52,i,i,i,i,i,18,i
C[C@H]1Cn2nncc2Cn2c3ccccc3c(=O)n21,nt,nt,nt,nt,nt,i,nt,nt
COc1ccc(C(C(=O)NC2CCCCC2)N(C(=O)Cc2c[nH]c3ccccc23)c2ccc(NC(C)=O)cc2)cc1OC (stereo unspecified),26,i,i,i,i,i,83,i
CC1CCN(c2c3c(nc4ncnn24)CCCC3)CC1,nt,nt,nt,nt,nt,i,nt,nt
COc1ccc(OC)c(CN2C(=O)CCCC2(C)c2nnnn2C2CCCC2)c1 (stereo unspecified),nt,nt,nt,nt,nt,i,nt,nt
CCCCCCCC(=O)N[C@H]1CC[C@@]23CCCN2C(=O)CCC[C@H]3[C@H]1C,nt,nt,nt,nt,nt,i,nt,nt
COC(=O)CSc1nnc(-c2ccc(NS(=O)(=O)c3ccc(C)c(C)c3)cc2)o1,nt,nt,nt,nt,nt,i,nt,nt
O=C(Cc1ccccc1)NCCc1c[nH]c2ccccc12,i,i,i,i,i,i,nt,nt
CCOC(=O)[C@@]12CN(C(=O)OC(C)(C)C)CC=C1N(Cc1ccc(OC)cc1)C(=O)[C@H]2CC(=O)NCC12CC3CC(CC(C3)C1)C2,nt,nt,nt,nt,nt,i,nt,nt
O=C(c1sc2ccccc2c1Cl)N(Cc1ccco1)C1CCS(=O)(=O)C1 (stereo unspecified),53,i,i,i,i,i,54,i
CCCCC(=O)NC(c1ccc(Cl)cc1)c1ccc2cccnc2c1O (stereo unspecified),i,i,i,i,i,i,nt,nt
CC(C)C(=O)NC(c1ccco1)c1ccc2cccnc2c1O (stereo unspecified),i,i,i,i,i,i,nt,nt
C#CCN1CC(N(C)CCOC(=O)CCCc2ccccc2)CS1(=O)=O (stereo unspecified),nt,nt,nt,nt,nt,i,nt,nt
COc1cccc(C2c3[nH]c4ccccc4c3C[C@H]3C(=O)N(CCCOC(C)C)CC(=O)N23)c1 (stereo partly specified),18,i,i,i,i,i,i,i
O=C(NCc1ccccc1)C1CCN(S(=O)(=O)c2cc([N+](=O)[O-])ccc2Cl)CC1,i,i,i,i,i,i,nt,nt
COc1ccc(S(=O)(=O)Nc2cc(C(C)C)c(O)cc2C)cc1,i,i,i,i,i,i,nt,nt
Cc1c(C(=O)N(Cc2cccs2)C2CCS(=O)(=O)C2)oc2ccccc12 (stereo unspecified),27,i,i,i,i,i,i,i
Cc1ccc(C)c(NC(=S)NCC(c2ccccc2)N(C)C)c1 (stereo unspecified),265,i,i,i,i,i,361,i
O=C(NNC(=S)NC1CCCCC1)c1cccs1,i,i,i,i,i,i,nt,nt
SMILES,OPRM1-OPRD1 ag,MOR-DOR inv ag,HTR5A inv ag,m5-HT2A agonist,HTR5A ag ctr,HGIII-sPLA2 inh,MOR-DOR ag conf,HTR5A ag ctr2
CCOC(=O)C1=C(Cc2ccc(F)cc2)C(=O)c2ccccc2C1=O,18,i,i,i,i,i,i,27
COc1ccc(C2C3=C(Nc4ncnn42)c2ccccc2CCC3)cc1 (stereo unspecified),i,i,i,i,i,i,nt,nt
COC(=O)C1CN(Cc2ccc(F)cc2)CCS(=O)(=O)N1Cc1cn(Cc2ccc(Cl)cc2)nn1 (stereo unspecified),nt,nt,nt,nt,nt,i,nt,nt
COc1ccccc1N1CCN(C(c2cccs2)C(C)NC(=O)c2cccs2)CC1 (stereo unspecified),23,i,i,i,i,i,i,i
NC(=O)/C(N=Nc1ccccc1)=N/Nc1ccccc1,i,i,i,i,i,i,nt,nt
Cc1ccc2cc(C(c3nnnn3Cc3ccccc3)N3CCc4ccccc43)c(=O)[nH]c2c1 (stereo unspecified),20,i,i,i,i,i,60,i
CCc1ccc(Nc2n[n+](-c3ccccc3)c(-c3c(Cl)cccc3Cl)s2)cc1,27,i,i,i,i,i,73,i
CN1Cc2nnn(CC3CCCCC3)c2-c2ccccc2S1(=O)=O,nt,nt,nt,nt,nt,i,nt,nt
Nc1nc(CCl)nc(Nc2ccc3ccccc3c2)n1,80,i,i,i,i,i,i,i
CCOC(=O)C1(CCOc2ccccc2)CCN(Cc2ccc(OC)c(O)c2)CC1,77,i,i,i,i,i,75,i
CCOC(=O)C1(CC2CC2)CCN(Cc2cnc(-c3ccccc3C)nc2)CC1,79,i,i,i,i,i,72,i
NC(N)=NC(=O)c1nc(Cl)c(N2CCCCCC2)nc1N,72,i,i,i,i,i,95,i
CC(C)(Oc1ccc(Cl)cc1)C(=O)NC1CCSC1=O (stereo unspecified),i,i,i,i,i,nt,nt,nt
CCCCNS(=O)(=O)/C=C/c1ccc(F)cc1CNC(=O)OC(C)(C)C,nt,nt,nt,nt,nt,i,nt,nt
CCN(C(=O)[C@@H](C1CC1)[C@@H](O)c1ccc(C(C)=O)cc1)c1ccccc1,nt,nt,nt,nt,nt,i,nt,nt
CSc1ccc(/C=N/NC(=O)CNc2ccc3ccccc3c2)cc1,i,i,i,i,i,i,nt,nt
COc1ccc(CCC(=O)N2CCN(C3CCCCC3)CC2)cc1,i,i,i,i,i,i,nt,nt
